{"source": "ChEMBL document CHEMBL5606458", "about": "“ASAP - ZIKV NS2B-NS3 protease fluorescence single point” (2024)", "biological_target": "Nonstructural protein 3 (Zika virus) (UniProt A0A024AXB9)", "sequence (A0A024AXB9 as listed by the source)": "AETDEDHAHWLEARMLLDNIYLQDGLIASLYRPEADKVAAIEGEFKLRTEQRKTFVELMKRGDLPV", "note": "In all, about 2,700 compounds went through this assay and about 160 (5.9%) showed an effect of 50% or more. The full list was thinned out, with strong results kept by preference.", "data": [{"smiles": "CCCCCC(=O)N[C@H](C(=O)N1CCC(CN)CC1)c1ccc(OCc2ccccc2)cc1", "values": [{"measurement": "inhibition", "setting": "PRVABC59, Concentration 49.5 uM, Number of replicates 2.0, Standard deviation 1.1847944417619873 %", "result": 5.06, "unit": "%"}, {"measurement": "inhibition", "setting": "PRVABC59, Concentration 99.01 uM, Number of replicates 2.0, Standard deviation 0.3935504126553241 %", "result": 10.8, "unit": "%"}, {"measurement": "inhibition", "setting": "PRVABC59, Concentration 198.0 uM, Number of replicates 2.0, Standard deviation 0.8347422741682105 %", "result": 26.5, "unit": "%"}]}, {"smiles": "NCc1ccc(NC(=O)[C@@H](NC(=O)OCc2ccccc2)c2ccc(OCc3ccccc3)cc2)cc1", "values": [{"measurement": "inhibition", "setting": "PRVABC59, Concentration 49.5 uM, Number of replicates 2.0, Standard deviation 1.551749181482573 %", "result": 7.22, "unit": "%"}, {"measurement": "inhibition", "setting": "PRVABC59, Concentration 99.01 uM, Number of replicates 2.0, Standard deviation 2.287213711046402 %", "result": 11.8, "unit": "%"}, {"measurement": "inhibition", "setting": "PRVABC59, Concentration 198.0 uM, Number of replicates 2.0, Standard deviation 0.9961100816492645 %", "result": 23, "unit": "%"}]}, {"smiles": "CCCCCC(=O)N[C@H](C(=O)NCc1cccc(CN)c1)c1ccc(OCc2ccccc2)cc1", "values": [{"measurement": "inhibition", "setting": "PRVABC59, Concentration 49.5 uM, Number of replicates 2.0, Standard deviation 0.8118332703664171 %", "result": -3.7, "unit": "%"}, {"measurement": "inhibition", "setting": "PRVABC59, Concentration 99.01 uM, Number of replicates 2.0, Standard deviation 11.543494465765306 %", "result": 89.7, "unit": "%"}, {"measurement": "inhibition", "setting": "PRVABC59, Concentration 198.0 uM, Number of replicates 2.0, Standard deviation 0.4445743989869767 %", "result": 99, "unit": "%"}]}, {"smiles": "NC1(c2cccc(NC(=O)[C@@H](NC(=O)OCc3ccccc3)c3ccc(OCc4ccccc4)cc3)c2)CCC1", "values": [{"measurement": "inhibition", "setting": "PRVABC59, Concentration 49.5 uM, Number of replicates 2.0, Standard deviation 2.468656231060589 %", "result": 14.2, "unit": "%"}, {"measurement": "inhibition", "setting": "PRVABC59, Concentration 99.01 uM, Number of replicates 2.0, Standard deviation 1.4495575723595426 %", "result": 30.7, "unit": "%"}, {"measurement": "inhibition", "setting": "PRVABC59, Concentration 198.0 uM, Number of replicates 2.0, Standard deviation 0.13484294125181392 %", "result": 82.7, "unit": "%"}]}, {"smiles": "NCc1cccc(NC(=O)[C@@H](NC(=O)OCc2ccccc2)c2ccc(OCc3ccccc3)cc2)c1", "values": [{"measurement": "inhibition", "setting": "PRVABC59, Concentration 49.5 uM, Number of replicates 2.0, Standard deviation 0.012122107981309298 %", "result": 99.6, "unit": "%"}, {"measurement": "inhibition", "setting": "PRVABC59, Concentration 99.01 uM, Number of replicates 2.0, Standard deviation 0.01616281064174573 %", "result": 99.1, "unit": "%"}, {"measurement": "inhibition", "setting": "PRVABC59, Concentration 198.0 uM, Number of replicates 2.0, Standard deviation 0.06465124256698292 %", "result": 97.8, "unit": "%"}]}, {"smiles": "CCCCCC(=O)N[C@H](C(=O)NCc1ccc(N)nc1)c1ccc(OCc2ccccc2)cc1", "values": [{"measurement": "inhibition", "setting": "PRVABC59, Concentration 49.5 uM, Number of replicates 2.0, Standard deviation 0.04494641077638166 %", "result": -2.18, "unit": "%"}, {"measurement": "inhibition", "setting": "PRVABC59, Concentration 99.01 uM, Number of replicates 2.0, Standard deviation 0.3023657059020049 %", "result": 1.76, "unit": "%"}, {"measurement": "inhibition", "setting": "PRVABC59, Concentration 198.0 uM, Number of replicates 2.0, Standard deviation 0.018387068425059654 %", "result": -1.18, "unit": "%"}]}, {"smiles": "O=C(Nc1cccc(N2CCNCC2)c1)c1cccc2ncccc12", "values": [{"measurement": "inhibition", "setting": "PRVABC59, Concentration 49.5 uM, Number of replicates 2.0, Standard deviation 0.4660025311194914 %", "result": 12.8, "unit": "%"}, {"measurement": "inhibition", "setting": "PRVABC59, Concentration 99.01 uM, Number of replicates 2.0, Standard deviation 1.8240670503820091 %", "result": 21.1, "unit": "%"}, {"measurement": "inhibition", "setting": "PRVABC59, Concentration 198.0 uM, Number of replicates 2.0, Standard deviation 0.426059457023535 %", "result": 34.4, "unit": "%"}]}, {"smiles": "CCn1ccnc(N2CC[C@@H](Cc3ccncc3)C2)c1=O", "values": [{"measurement": "inhibition", "setting": "PRVABC59, Concentration 50.0 uM, Number of replicates 2.0, Standard deviation 17.324672814645545 %", "result": 18.6, "unit": "%"}, {"measurement": "inhibition", "setting": "PRVABC59, Concentration 100.0 uM, Number of replicates 2.0, Standard deviation 1.6917913579666908 %", "result": 12.9, "unit": "%"}, {"measurement": "inhibition", "setting": "PRVABC59, Concentration 200.0 uM, Number of replicates 2.0, Standard deviation 5.92774721773736 %", "result": 23.1, "unit": "%"}]}, {"smiles": "CC(C)c1cc(CN2CCC3(CC2)C(=O)NCc2ccccc23)n[nH]1", "values": [{"measurement": "inhibition", "setting": "PRVABC59, Concentration 49.5 uM, Number of replicates 2.0, Standard deviation 2.3847652893231714 %", "result": 1.4, "unit": "%"}, {"measurement": "inhibition", "setting": "PRVABC59, Concentration 99.01 uM, Number of replicates 2.0, Standard deviation 4.553677158798315 %", "result": 2.83, "unit": "%"}, {"measurement": "inhibition", "setting": "PRVABC59, Concentration 198.0 uM, Number of replicates 2.0, Standard deviation 2.2809894644583135 %", "result": 6.37, "unit": "%"}]}, {"smiles": "O=S(=O)(c1c[nH]c2ccccc12)N1CCC(c2cnc3ccc[nH]c2-3)CC1", "values": [{"measurement": "inhibition", "setting": "PRVABC59, Concentration 49.5 uM, Number of replicates 2.0, Standard deviation 0.9724228784365659 %", "result": 34, "unit": "%"}, {"measurement": "inhibition", "setting": "PRVABC59, Concentration 99.01 uM, Number of replicates 2.0, Standard deviation 0.1115050511195736 %", "result": 36.4, "unit": "%"}, {"measurement": "inhibition", "setting": "PRVABC59, Concentration 198.0 uM, Number of replicates 2.0, Standard deviation 2.3986425606638684 %", "result": 29, "unit": "%"}]}, {"smiles": "CCn1ccnc(N2CC[C@H](c3ccc(OC)nc3)C2)c1=O", "values": [{"measurement": "inhibition", "setting": "PRVABC59, Concentration 50.0 uM, Number of replicates 2.0, Standard deviation 2.450630192539874 %", "result": 10.5, "unit": "%"}, {"measurement": "inhibition", "setting": "PRVABC59, Concentration 100.0 uM, Number of replicates 2.0, Standard deviation 0.40502109894604904 %", "result": 17.9, "unit": "%"}, {"measurement": "inhibition", "setting": "PRVABC59, Concentration 200.0 uM, Number of replicates 2.0, Standard deviation 0.08715563662307181 %", "result": 30.5, "unit": "%"}]}, {"smiles": "CCCCCNC(=O)c1cc(Cl)ccc1NS(=O)(=O)c1ccc(Oc2ccccc2Cl)cc1", "values": [{"measurement": "inhibition", "setting": "PRVABC59, Concentration 49.5 uM, Number of replicates 2.0, Standard deviation 0.82866638448688 %", "result": 30.5, "unit": "%"}, {"measurement": "inhibition", "setting": "PRVABC59, Concentration 99.01 uM, Number of replicates 2.0, Standard deviation 0.1903473061675686 %", "result": 14.2, "unit": "%"}]}, {"smiles": "CN(CCS(N)(=O)=O)C(=O)c1cc(Cl)ccc1NS(=O)(=O)c1ccc(Oc2ccccc2Cl)cc1", "values": [{"measurement": "inhibition", "setting": "PRVABC59, Concentration 49.5 uM, Number of replicates 2.0, Standard deviation 4.192376018410405 %", "result": 8.99, "unit": "%"}, {"measurement": "inhibition", "setting": "PRVABC59, Concentration 99.01 uM, Number of replicates 2.0, Standard deviation 3.3291863073712813 %", "result": 17.3, "unit": "%"}, {"measurement": "inhibition", "setting": "PRVABC59, Concentration 198.0 uM, Number of replicates 2.0, Standard deviation 0.7795966632269805 %", "result": 72.5, "unit": "%"}]}, {"smiles": "CCCN(C)C(=O)c1cc(Cl)ccc1NS(=O)(=O)c1ccc(Oc2ccccc2Cl)cc1", "values": [{"measurement": "inhibition", "setting": "PRVABC59, Concentration 49.5 uM, Number of replicates 2.0, Standard deviation 1.6827651888895978 %", "result": 30.1, "unit": "%"}, {"measurement": "inhibition", "setting": "PRVABC59, Concentration 99.01 uM, Number of replicates 2.0, Standard deviation 1.553741884480168 %", "result": 42.7, "unit": "%"}, {"measurement": "inhibition", "setting": "PRVABC59, Concentration 198.0 uM, Number of replicates 2.0, Standard deviation 1.4828704414225533 %", "result": 51.4, "unit": "%"}]}]}
